Assay results from the supplement of paper PMC4723716.

Test system: Plasmodium falciparum NF54 gametocytes
Assay: viability index relative to DMSO control (fraction); higher = less gametocyte killing
Conditions: 12.5 µM, incubation time: 72 h
Outline: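 In 384-well plates, compound at 12.5 µM was incubated for 72 hr at 37°C under low oxygen with P. falciparum NF54 gametocytes of each stage (I–V) at 0.50% gametocytemia and 1.25% hematocrit in 40 µl of serum-containing medium. Staining used 5 µl of 5 µM MitoTracker Red CMXRos for 20 min, then 5 µl was moved into 40 µl of 500 nM dye in serum-free medium and imaged after 30 min. Dividing the gametocyte particle count by the plate mean of solvent-only wells gave the viability index.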

[1] = gametocyte stage: Stage I viability index
[2] = gametocyte stage: Stage II viability index
[3] = gametocyte stage: Stage III viability index
[4] = gametocyte stage: Stage IV viability index
[5] = gametocyte stage: Stage V viability index

Structure (SMILES) | viability index [1] | viability index [2] | viability index [3] | viability index [4] | viability index [5]
CCOC(=O)c1c(C)n(-c2ccccc2)c2ccc(OC(=O)c3cc(OC)c(OC)c(OC)c3)cc12 | 1.05 | 0.724 | 0.947 | 0.987 | 1.05
Cn1c(=O)n(C)c2cc(CNCCNc3ccnc4cc(Cl)ccc34)ccc21 | 0.49 | 0.57 | 0.597 | 0.75 | 0.494
Cc1ccc(S(=O)(=O)c2c(COC(=O)c3cccc(C)c3)c(-c3ccccc3)nn2C)cc1 | 0.982 | 0.881 | 0.943 | 0.769 | 0.922
CC(=O)c1ccc(NC(=O)CSc2nc(-c3ccccc3Cl)ns2)cc1 | 0.102 | 0.308 | 0.308 | 0.62 | 0.584
CCOC(=O)C1CCN(C(=O)CN2C(=O)c3ccccc3C2c2c[nH]c3ccccc23)CC1 (stereo not given) | 1.39 | 0.924 | 1.14 | 1.13 | 1.18
O=C(Nc1ccc(N2CCCCC2)c(Cl)c1)c1ccc(Br)o1 | 0.673 | 0.726 | 0.762 | 0.787 | 0.978
O=C(Nc1ccc(C23CC4CC(CC(c5ccccc5)(C4)C2)C3)cc1)c1cccs1 | 0.939 | 0.824 | 0.986 | 0.744 | 1.14
COc1ccc(Nc2cc(C)nc(NCc3ccccc3)n2)cc1 | 0.0594 | 0.319 | 0.487 | 0.589 | 0.481
CCOc1c(Cl)cc(CNCC(O)c2ccccc2)cc1OC (stereo not given) | 0.231 | 0.272 | 0.793 | 0.918 | 0.714
COc1ccc(CCn2c(=N)c(C(=O)NCc3cccnc3)cc3c(=O)n4cccc(C)c4nc32)cc1 | 0.076 | 0.611 | 0.917 | 0.937 | 1.09
CN1CCN(c2ccc(Nc3c4ccccc4nc4ccccc34)cc2)CC1 | 0.0453 | 0.0029 | 0.0523 | 0.146 | 0.121
COc1ccccc1N=C1C(=O)c2ccccc2C(O)=C1N1CCCCC1 | 0.0188 | 0.0203 | 0.0297 | 0.0699 | 0.0879
Oc1ccccc1CN1CCN(C(c2ccccc2)c2ccccc2)CC1 | 0.0221 | 0.102 | 0.437 | 0.535 | 0.615
O=C(Nc1ccc(-c2nc3cc4ccccc4cc3[nH]2)cc1)c1cccc(Br)c1 | 0.028 | 0.421 | 0.851 | 0.873 | 0.909
Cc1cc(C)cc(Nc2cc(C)nc3nc(C(F)(F)F)nn23)c1 | 1.02 | 1.07 | 1.18 | 0.869 | 0.835
COc1ccccc1C(=O)ON=C(N)Cc1cccc2ccccc12 | 0.0446 | 0.121 | 0.299 | 0.373 | 0.195
Cc1ccnc(NC(c2cccc(OCc3ccccc3)c2)c2ccc3cccnc3c2O)c1 (stereo not given) | 0.0271 | 0.015 | 0.0204 | 0.00316 | 0
CN(C)c1ccc(N2C(N)=NC(N)=NC2(C)C)cc1 | 1.05 | 0.931 | 1.04 | 1.05 | 1.21
COc1ccc2nc(C)cc(Nc3ccccc3O)c2c1 | 0.139 | 0.625 | 1.04 | 1.09 | 0.912
Cc1nc2ccccc2c(O)c1CC=C(Cl)Cl | 0.814 | 0.962 | 0.897 | 0.87 | 1.06

Structure (SMILES) | viability index [1] | viability index [2] | viability index [3] | viability index [4] | viability index [5]
CCOc1ccc(-c2nonc2NC(=O)c2cccc(C)c2)cc1OCC | 0.0619 | 0.0773 | 0.0679 | 0.222 | 0.626
O=C(NC1CCN(Cc2ccccc2)CC1)c1cc2nc(-c3ccc(Cl)s3)cc(C(F)(F)F)n2n1 | 0.0778 | 0.366 | 0.843 | 0.883 | 1.01
CCOc1cccc2sc(N(Cc3cccnc3)C(=O)C3CCCCC3)nc12 | 0.478 | 0.691 | 1.09 | 0.951 | 0.989
CN(C)c1ccc(N=Cc2ccc(N3CCOCC3)cc2)cc1 | 0.955 | 0.834 | 0.927 | 1.01 | 0.896
CCCCNCC(O)(c1ccc(Cl)cc1)c1ccc(Cl)cc1 | 0.00663 | 0.0541 | 0.364 | 0.422 | 0.396
COc1ccc(N2CCN(C(CNC(=O)C3CCCCC3)c3ccc4c(c3)OCO4)CC2)cc1 (stereo not given) | 0.912 | 0.986 | 1.04 | 0.86 | 0.758
O=C1C2=C(Nc3ccccc3SC2c2ccccc2)c2ccccc21 (stereo not given) | 0.678 | 0.794 | 0.742 | 0.623 | 0.662
CCOc1ccc2nc(C)cc(Nc3ccc(N(C)C)cc3)c2c1 | 0.157 | 0.571 | 0.868 | 0.943 | 0.857
COc1ccc(-c2nc3cc(Cc4ccc5[nH]c(-c6ccc(OC)cc6)nc5c4)ccc3[nH]2)cc1 | 0.0276 | 0.441 | 0.864 | 0.809 | 0.538
COc1nc(Nc2ccc(C(C)C)cc2)nc(OC)n1 | 1.18 | 0.871 | 0.965 | 1.06 | 0.967
COc1ccc(C=C2SC(=N)N(c3ccccc3OC)C2=O)cc1 | 0.642 | 0.916 | 0.942 | 0.769 | 0.923
Cc1ccc(F)cc1NC(=O)c1cc(Cl)ccc1Nc1ccccc1 | 0.441 | 0.395 | 0.332 | 0.522 | 0.753
COc1ccc(NC(=O)C2c3ccccc3C(=O)N(CC(C)C)C2c2cccs2)cc1 (stereo not given) | 0.0343 | 0.0087 | 0.0354 | 0.216 | 0.0549
CN1C=C(c2ccc3ccccc3n2)C(c2c[nH]c3ccccc23)c2ccccc21 (stereo not given) | 0.178 | 0.0874 | 0.273 | 0.294 | 0.351
Clc1cc(Br)ccc1-c1ccc(CNCC2CCNCC2)o1 | 0.0166 | 0.0135 | 0.0099 | 0.0152 | 0.033
Clc1ccc2[nH]c3c(NCCCN4CCOCC4)ncnc3c2c1 | 0.0298 | 0.444 | 0.979 | 0.918 | 0.813
COc1ccc(NC(=O)C2c3ccccc3C(=O)N(CC(C)C)C2c2cccs2)cc1Cl (stereo not given) | 0.0453 | 0.00483 | 0.0636 | 0.24 | 0.11
Cc1cc(C=C2SC(=Nc3ccccc3)N(C3CCCC3)C2=O)c(C)n1-c1ccc(Cl)cc1 | 1.05 | 1.03 | 1.03 | 0.894 | 0.879
CCCN(CCC)CCCNC(=O)c1cc2c(-c3ccc(OC)c(OC)c3)nn(C)c2s1 | 0.302 | 0.754 | 0.996 | 0.954 | 0.868
Cc1cc(Nc2ccc3ccccc3c2)n2ncnc2n1 | 0.567 | 0.521 | 0.755 | 0.79 | 0.626

Structure (SMILES) | viability index [1] | viability index [2] | viability index [3] | viability index [4] | viability index [5]
O=C(NC1CCCC1)c1ccc(N2CCC(NCc3cccc(C(F)(F)F)c3)CC2)cc1 | 0.243 | 0.573 | 0.76 | 0.76 | 0.604
CC(O)(c1ccc(Cl)cc1)C(CN1CCCCC1)c1ccccc1 (stereo not given) | 0.115 | 0.32 | 0.809 | 0.818 | 0.802
CCc1ccc(Nc2cc(C)c3ccc(O)cc3n2)cc1 | 0.238 | 0.256 | 0.706 | 0.827 | 0.945
COc1cc(OC)cc(N2C(=O)N(Cc3ccc(C(C)(C)C)cc3)c3ccccc3S2(=O)=O)c1 | 1.04 | 0.96 | 1 | 0.785 | 0.662
COc1cccc(-c2nn(C)c3sc(C(=O)NCCN4CCN(c5ccccc5F)CC4)cc23)c1 | 0.0431 | 0.436 | 0.777 | 0.836 | 0.835
O=C(Nc1ccc(-c2nc3ccccc3[nH]2)cc1)c1ccc(Cl)c(Cl)c1 | 0.129 | 0.564 | 0.894 | 0.978 | 0.727
Cc1cc(Nc2ccc(OCc3ccccc3)cc2)nc2cc(O)ccc12 | 0.332 | 0.199 | 0.468 | 0.487 | 0.481
CC1CC2=C(CC1CNCCCN(C)C)C(C)(C)CCC2 (stereo not given) | 0.383 | 0.362 | 0.48 | 0.468 | 0.312
CCOc1ccc(-n2cc(-c3ccccc3)c3c(SCc4cc(C)ccc4C)ncnc32)cc1 | 1.12 | 0.908 | 0.934 | 1.03 | 1.03
CCOc1cc2c(cc1OCC)C(c1cc(OC)c(O)cc1Cl)NCC2 (stereo not given) | 0.0243 | 0.0957 | 0.513 | 0.723 | 0.626
COc1ccc(C(=O)Nc2ccc(Cl)cc2C(=O)Nc2ccncc2)cc1 | 0.0232 | 0.557 | 0.915 | 0.763 | 0.692
O=C(NCC1Cc2cccc(-c3ccncc3)c2O1)c1csc2c1CCCC2 (stereo not given) | 1.09 | 1.09 | 0.945 | 1.04 | 1.11
COc1ccc2c(c1)OC(O)(C(F)(F)C(F)(F)F)CC2=O (stereo not given) | 0.676 | 0.929 | 1.15 | 0.97 | 1.11
COc1ccc(C(O)(CCC(C)C)C(CN2CCOCC2)c2ccc(Cl)cc2)cc1 (stereo not given) | 1.2 | 0.843 | 1.12 | 1 | 0.922
COc1cccc(O)c1CN1CCC2(CCCN(Cc3ccc(F)cc3)C2)C1 (stereo not given) | 0.0144 | 0.0986 | 0.446 | 0.602 | 0.615
COc1ccc(C(=O)Nc2ccc3nc(N4CCCCC4)cc(C)c3c2)cc1OC | 0.275 | 0.58 | 0.95 | 0.9 | 0.989
COc1cc(OC)c(N(C)C(=O)c2cc3c(s2)-c2ccccc2S(=O)(=O)C3)cc1Cl | 0.00884 | 0.00676 | 0.0212 | 0.131 | 0.022
Cc1cc(NC(=O)C2c3ccccc3C(=O)N(CC(C)C)C2c2cccs2)no1 (stereo not given) | 0.0387 | 0.0193 | 0.0636 | 0.188 | 0.0879
CCOc1ccccc1NC(=O)CN1CCN(C(=O)c2ccco2)CC1 | 1.06 | 1 | 1.07 | 0.959 | 1.1
CCOC(=O)C1(Cc2ccccc2)CCN(Cc2cccc(OC)c2O)CC1 | 0.0586 | 0.0716 | 0.404 | 0.522 | 0.649
